Experimental data taken from PubChem BioAssay (NCI).
Several values for one entry are separate records, joined by “and”; a condition that tells them apart may be missing. Identical values can stand only once. About 83,000 compounds went through this panel and 20% of them were active in at least one assay; those are over-represented in the sample as a whole.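 Compound tested at a single concentration for 48 hours in 96-well plates; a percent growth value below 10 was scored as active.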 Activity calls are given as the source filed them.

system: MDA-MB-468 breast; test: NCI-60 one-dose screen, 48 h (100 = growth as untreated, 0 = no growth, -100 = all killed); conditions: 10 µM unless noted

SMILES	growth
[Cl][Hg][c]1ccc2ccccc2c1	-83.2% (active)
CC(=O)Nc1nc2c(s1)C1=CC[C@H]3[C@@H]4CC[C@H](OC(C)=O)[C@@]4(C)CC[C@@H]3[C@@]1(C)CC2	55.7% (inactive)
CN(C)c1ccc(N)cc1	98% (inactive) and 5.01% (active)
CNC(=O)O/N=C(/C)c1ccc(Cl)cc1	105% (inactive)
Cc1cc(C)c(CBr)c(C)c1	98.9% (inactive)
CN(CCF)/N=N/c1nc[nH]c1C(N)=O	26.7% (inactive)
COC(=O)C1CC2c3ccccc3C1c1ccccc12 (stereo unspecified)	93.1% (inactive)
ClC1OC(Cl)(Cl)C(Cl)(Cl)OC1(Cl)Cl (stereo unspecified)	105% (inactive)
CN[C@@]1(c2ccccc2Cl)CCCC[C@@H]1NCC1CCCO1 (stereo partly specified)	96.3% (inactive)
CCOc1ccccc1C(=O)OCC(Cl)(Cl)Cl	110% (inactive)
N#Cc1ccc(Cl)cc1	123% (inactive)
O=[N+]([O-])c1cnc[nH]1	108% (inactive)
N#C[Se]CCN1C(=O)C2C(C1=O)[C@H]1C=C[C@@H]2S1 (stereo partly specified)	-19.7% (active)
CN(CCCl)c1ccc(/C=C/C2=[N+](C)c3ccccc3C2(C)C)cc1	-1.54% (active)
CC(=O)O[C@H](C[C@H](C(C)C)N(C)C(=O)[C@@H](NC(=O)[C@H]1CCCCN1C)C(C)C)c1nc(C(=O)NC2CCC(C(=O)O)CC2)cs1 (stereo partly specified)	29.6% (inactive)
Cc1ccccc1-n1c(/C=C\c2ccccn2)nc2ccccc2c1=O	3.39% (active)
c1ccc(CCN2CCCCC2)nc1	107% (inactive)
CC[C@]12C=CCN3CC[C@]4(C(=C(C(=O)OC)C1)Nc1cc(OC)c(OC(C)=O)cc14)[C@@H]32	50.3% (inactive)

SMILES	growth
O=C1C=CC(=O)C2C1C1(Cl)C(Cl)=C(Cl)C2(Cl)C1(Cl)Cl (stereo unspecified)	5.2% (active)
CC1(C)N=C(N)N=C(N)N1c1ccc(CCCCc2ccc(Cl)c(S(=O)(=O)F)c2)c(Cl)c1	6.7% (active)
O=C1C(Cl)=C(N2CCOCC2)C(=O)c2ccccc21	-81% (active)
CN(C)CCCOc1ccc2c(c1)c(C(=O)C(=O)NCCO)cn2Cc1ccccc1	117% (inactive)
CCCCN(CCCC)P(=O)(Oc1ccccc1)Oc1ccccc1	39.2% (inactive)
C/C(=C\c1ccn(-c2ccccc2N)n1)[C@@H]1C[C@@H]2O[C@]2(C)CCC[C@H](C)[C@H](O)[C@@H](C)C(=O)C(C)(C)[C@@H](O)CC(=O)O1	0% (active)
CC[C@H](C)[C@H](NC(=O)[C@H]1CCCCN1C)C(=O)N(C)[C@H](CCc1nc(C(=O)N[C@@H](Cc2ccccc2)C[C@H](C)C(=O)OC)cs1)C(C)C	35% (inactive)
CC[C@@H](C)C(=O)O[C@H]1[C@H](O)[C@H]2[C@@H](CN3C[C@@H](C)CC[C@H]3[C@@]2(C)O)[C@@H]2C[C@]34O[C@]5(O)[C@@H](OC(=O)[C@@](C)(O)CC)CC[C@@]3(C)[C@@H]5[C@@H](OC(C)=O)[C@@H](OC(C)=O)[C@H]4[C@@]21O	90.6% (inactive)
C=CCN1C(=O)C(CC)(CCC(C)C)C(=O)NC1=S (stereo unspecified)	102% (inactive)
COc1ccc(/C=C\c2cc(OC)c(OC)c(OC)c2)c(NS(=O)(=O)c2ccc(F)cc2)c1O	15.9% (inactive)
C[N+]1(CC#CC[N+]2(C)CCCC2)CCCC1	98.6% (inactive)
O=C1NC(=O)C(=Cc2cccn2CCCCCn2c3ccccc3c(=O)c3ccccc32)C(=O)N1	107% (inactive)
CC(=O)N(C)C1=Nc2ccc(Cl)cc2C(c2ccccc2)=[N+]([O-])C1	111% (inactive)
COc1ccccc1/C=C(/C)[N+](=O)[O-]	14.4% (inactive) and 103% (inactive)
COc1ccc(NC([Se])=NC23CC4CC(CC(C4)C2)C3)cc1	-15.6% (active)
COc1ccc(-c2ccc(OC)c(OC)c2OC)cc1	-20.7% (active)
CCCCCCCCCC(=O)N[C@@](C)(CC)C(=O)N1CCC[C@H]1C(=O)N[C@@H](CC(C)C)C(=O)N[C@@](C)(CC)C(=O)N[C@@H](CCC(N)=O)C(=O)N[C@H](CCC(N)=O)C(=O)NC(C)(C)C(=O)NC(C)(C)C(=O)N[C@@H](CCC(N)=O)C(=O)N[C@H](CC(C)C)C(=O)N[C@H](CO)CC(C)C	-94.7% (active) and -92.4% (active)
CC1=C(O)[C@@](C)(CCCCC[C@H](C)CCCCc2ccc(O)cc2)OOC1=O	113% (inactive)
